Shown are actives, neighbours in structure and some others; about 2.8% of the full set was active somewhere.
GLP1R ag: GLP-1 receptor (human) agonism. P43220. HEK293 GLP-1R CRE-luciferase, luminescence, 4-6 h; cells express a hypersensitive GLP-1R form. Potency, µM (doses to about 45.6 µM), actives largely listed as activators. 380,000 tested, 0.007% active
KCNH2 WT inh: KCNH2 (human, wildtype) channel inhibition. U2OS, BacMam KCNH2, thallium flux FluxOr; active compounds read low. activity change, % at 1.84 µM. 340,000 tested, 0.37% active;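 active = maximum activity change below -70%; inconclusive = maximum activity change between -70% and -50%; inactive = maximum activity change above -50%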
Target sequence (Q12809 whole entry, looked up): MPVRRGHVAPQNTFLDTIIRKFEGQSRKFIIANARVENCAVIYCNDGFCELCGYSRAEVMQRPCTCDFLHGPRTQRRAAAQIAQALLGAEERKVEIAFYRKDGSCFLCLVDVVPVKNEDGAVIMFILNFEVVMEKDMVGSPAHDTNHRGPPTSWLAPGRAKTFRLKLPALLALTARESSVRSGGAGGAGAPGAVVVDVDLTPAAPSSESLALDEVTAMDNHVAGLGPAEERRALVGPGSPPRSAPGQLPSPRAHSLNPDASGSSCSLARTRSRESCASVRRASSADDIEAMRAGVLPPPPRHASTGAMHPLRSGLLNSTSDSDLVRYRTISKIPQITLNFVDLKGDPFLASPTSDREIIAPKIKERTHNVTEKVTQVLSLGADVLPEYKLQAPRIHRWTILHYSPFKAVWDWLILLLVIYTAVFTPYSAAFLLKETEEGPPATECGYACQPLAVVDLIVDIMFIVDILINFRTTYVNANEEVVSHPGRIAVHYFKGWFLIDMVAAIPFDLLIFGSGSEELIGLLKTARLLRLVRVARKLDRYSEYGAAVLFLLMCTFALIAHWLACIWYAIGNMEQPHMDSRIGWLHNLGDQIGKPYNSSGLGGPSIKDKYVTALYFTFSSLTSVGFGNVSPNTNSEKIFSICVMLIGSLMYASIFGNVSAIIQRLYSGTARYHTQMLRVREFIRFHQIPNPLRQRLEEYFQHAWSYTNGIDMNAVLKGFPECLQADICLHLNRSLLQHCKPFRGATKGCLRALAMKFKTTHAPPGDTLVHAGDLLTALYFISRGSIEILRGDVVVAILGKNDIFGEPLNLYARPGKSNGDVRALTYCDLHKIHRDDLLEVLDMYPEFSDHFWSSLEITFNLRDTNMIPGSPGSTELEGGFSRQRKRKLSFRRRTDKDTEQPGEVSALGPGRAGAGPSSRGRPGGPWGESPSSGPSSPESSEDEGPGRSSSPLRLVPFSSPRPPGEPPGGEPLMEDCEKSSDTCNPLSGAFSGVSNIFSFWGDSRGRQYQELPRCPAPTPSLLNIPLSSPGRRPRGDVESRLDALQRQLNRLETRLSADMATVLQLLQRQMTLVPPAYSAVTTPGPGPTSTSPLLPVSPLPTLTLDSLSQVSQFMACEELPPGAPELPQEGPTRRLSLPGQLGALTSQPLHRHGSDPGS
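U2OS cells transduced with wild-type KCNH2 virus are loaded with FluxOr dye for 45 min, and thallium flux is measured in kinetic reads before and after stimulation buffer. Rate constants are normalized to DMSO controls.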
GLS inhibitor: blocks human kidney-isoform glutaminase activity; O94925; Potency, µM (series often up to 45.5 µM), actives largely listed as inhibitors; GLS enzymatic activity, qHTS titration; AID 624170; 410,000 tested, 0.21% active
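Read-out is an Amplex red fluorescence increase coupled through glutamate oxidase and HRP, measured before and after 30 min room-temperature incubation. hKGA is in 45 mM KH2PO4 (pH 8.2) with 0.02% Tween-20; glutamine added as 1mM solution.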
KCNH2 3.1 inh: blocks the human KCNH2 3.1 channel isoform; U2OS KCNH2 3.1, thallium flux FluxOr; active compounds read low; activity change, % (tested at about 1.8 µM); 340,000 tested, 0.95% active;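 active = maximum activity change below -70%; inconclusive = maximum activity change from -70% to -50%; inactive = maximum activity change above -50%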;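 also: thallium influx rate constant from kinetic fluorescence after stimulation buffer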
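Kinetic fluorescence (2 min after stimulation buffer) measures Tl+ influx through KCNH2 3.1 expressed by viral transduction in U2OS cells; the rate constant is normalized against DMSO controls serving as positive and negative references.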
GLP1R inv ag: acts as inverse agonist at human GLP-1 receptor | P43220 | HEK293 GLP-1R CRE-luciferase, luminescence, 24 h; GLP-1R form is constitutively active | Potency, µM (highest dose often 38.3 µM), hits mostly inhibitors | 410,000 tested, 1.6% active | AID 624417; also: nearly all actives have a fitted effect of over 55% in size
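HEK293 cells stably co-expressing constitutively active GLP-1R and a cAMP-responsive luciferase reporter were seeded in DMEM with 10% Nu serum, given compounds after 12 h, and incubated 24 h at 37 deg C. Luminescence was then read.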
GLP1R cytotox: cytotoxicity in counter-screen for GLP-1R inverse agonists; 410,000 tested, 0.13% active; HEK293 cAMP-luciferase reporter cells, luminescence, 24 h; Potency, µM (top dose mostly 38.3 µM), usual class: inhibitors; AID 624418;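 also: loss of luciferase light is scored as toxicity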
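A 23 nL compound transfer followed 12 hours of cell culture at 37 deg C; exposure then lasted 24 hr. Luciferase assay detection reagent was dispensed and plates read for luminescence after a 12 min room-temperature wait.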
Each line names hits and unclear results; the compound was inactive in the other large screens. Unless noted, calls follow the shape of the dose curve; as a rule, active = well fitted curve in the direction sought with a large enough effect; inconclusive = small, poorly fitted or top-dose-only effect, or another doubt; inactive = no such curve, though single readings can be large; an effect the other way counts as inactive or inconclusive.

COc1ccccc1OCC(=O)N1CCN(c2ccccc2OC)CC1	none
COc1ccc(CCC(=O)N2CCCC(Nc3ccccc3)C2)cc1OC (centres undefined)	GLP1R ag inconclusive
N#CC(c1ccc([N+](=O)[O-])cc1)C(CC(=O)c1ccccc1)c1ccccc1 (centres undefined)	KCNH2 3.1 inh inconclusive, GLP1R inv ag 11µM
O=C(CCCCCn1c(=O)[nH]c2ccsc2c1=O)NCc1ccccc1	none (no result: KCNH2 WT inh, KCNH2 3.1 inh)
C[N+](C)(C)CC(O)CC(=O)O (centres undefined)	KCNH2 WT inh -295.1
CC(C)c1ccc(NC(=O)CSc2nc(=O)n(CCCN3CCOCC3)c3c2CCCC3)cc1	none
CCOc1ccccc1CN1CCCC(C(=O)c2ccc(OC)c(OC)c2)C1 (centres undefined)	none
CCOc1ccccc1CNC(=O)CCCN1C(=O)c2cccnc2Oc2ccc(Cl)cc21	none (no result: GLP1R ag, KCNH2 WT inh, KCNH2 3.1 inh)
COc1ccc(CN(C)C(=O)C2CSC3(C)CCC(=O)N23)c(OC)c1 (centres undefined)	none
COc1cc(C(=S)N2CCCCC2)ccc1OCC(=O)Nc1ccc(F)cc1	GLP1R inv ag inconclusive
CC(=O)c1c(C)n(-c2cccc(C)c2)c2ccc(OC(=O)COc3ccccc3)cc12	none (no result: KCNH2 WT inh, KCNH2 3.1 inh)
COc1ccc(CCNC(=O)CCn2c(=O)c3ccccc3n(CC(=O)Nc3ccc(C)cc3C)c2=O)cc1OC	none (no result: KCNH2 WT inh, KCNH2 3.1 inh)
CCCOc1ccc(C(=O)N2CCN(Cc3ccc4c(c3)OCO4)CC2)cc1	GLP1R inv ag 7.94µM
NS(=O)(=O)c1ccc(CCNCc2ccccc2OCc2ccc(F)cc2)cc1	KCNH2 3.1 inh -76, GLP1R inv ag inconclusive, GLP1R cytotox inconclusive
Cc1cc(C)n2c(Br)c(CSc3nc4ccccc4s3)nc2n1	KCNH2 3.1 inh -78
CCc1ccc(NCc2cc3cc4c(cc3n(CC(=O)Nc3ccc(OC)cc3)c2=O)OCO4)cc1	none (no result: GLP1R ag, KCNH2 WT inh, KCNH2 3.1 inh)
CC(Oc1ccccc1)C(=O)Nc1ccc(C(=O)OCc2cc(=O)n3nc(C(C)C)sc3n2)cc1 (centres undefined)	none (no result: GLP1R ag, KCNH2 WT inh, KCNH2 3.1 inh)
CC(O)CC(=O)O (centres undefined)	none
Cc1ccc(S(=O)(=O)N(C)Cc2cc3cc(C)ccc3[nH]c2=O)cc1	KCNH2 3.1 inh -117
O=C(Nc1ccc(Cl)cc1C(=O)N1CCCC1)c1cccc([N+](=O)[O-])c1	none (no result: KCNH2 3.1 inh)
CCOc1ccccc1C(=O)N(Cc1cccs1)c1ccc(Cl)cc1	GLP1R inv ag 12.6µM (no result: GLP1R ag, KCNH2 WT inh, KCNH2 3.1 inh)
CCCn1c(CCC(=O)Nc2cc(C(=O)OC)cc(C(=O)OC)c2)nc2cccnc21	none (no result: GLP1R ag, KCNH2 WT inh, KCNH2 3.1 inh)
Cc1ccc(C(=O)Nc2ccc(Cl)c(-c3nc4ncccc4o3)c2)c(C)c1	GLP1R inv ag inconclusive (no result: GLP1R ag, KCNH2 WT inh, KCNH2 3.1 inh)
Cc1ccc2c(CC(=O)Nc3ccc(N4CCN(C)CC4)cc3C)coc2c1	KCNH2 3.1 inh -83
Cc1cc(C(=O)OCC(=O)Nc2nc(-c3ccccc3)cs2)c(C)o1	none
Cc1ccc(C)c(NC(=O)COC(=O)c2ccc3c(c2)OCCO3)c1	none
CC(C)C[C@@H](COc1ccccc1)N1CCN(CCc2ccccc2)CCC1=O	KCNH2 3.1 inh -96, GLP1R inv ag inconclusive
O=C(NCCc1nnc2ccc(N3CCCCCC3)nn12)c1ccccc1F	none
Oc1c(Cl)cc(Oc2cc(Cl)c(O)c(CN3CCOCC3)c2)cc1CN1CCOCC1	GLP1R inv ag 11µM
O=c1c(N2CCc3ccccc3C2)csc2ccc(F)cc12	none (no result: GLP1R ag, KCNH2 WT inh, KCNH2 3.1 inh)
Cc1ccc2oc(=O)c(S(=O)(=O)c3ccc(C(C)(C)C)cc3)cc2c1	none (no result: GLP1R ag, KCNH2 WT inh, KCNH2 3.1 inh)
Cc1ccc(S(=O)(=O)N(C)c2ccc(OCC(=O)OCc3nnc(-c4ccccc4)o3)cc2)cc1	KCNH2 3.1 inh -88
Cc1ccc(C(=O)CSc2nnnn2C(C)C)c(C)c1	GLP1R inv ag 4.5µM
O=C(O)C1Sc2[nH]c(=O)sc2C2c3cc(Br)ccc3OC(=O)C12 (centres undefined)	GLS inhibitor 10µM
COc1ccccc1C(=O)Nc1ccc(N2CCN(Cc3ccccc3)CC2)cc1	GLP1R inv ag 11.2µM
COc1ccccc1NC(=O)CN1CCN(CC(=O)Nc2ccc(Cl)c(C(F)(F)F)c2)CC1	GLP1R inv ag 4µM, GLP1R cytotox inconclusive
COc1ccc2cc3cc(C(=O)N4CCN(Cc5ccc6c(c5)OCO6)CC4)oc3nc2c1	GLP1R inv ag 10µM
CCOc1cc(/C=N\Nc2nc(Nc3ccccc3)nc(N3CCOCC3)n2)ccc1OC(=O)c1ccco1	GLP1R inv ag 7.1µM
c1ccc(C[C@H]2CNCCN2CCc2cccc3ccccc23)cc1	GLP1R inv ag 11µM
CCCOc1ccc(S(=O)(=O)NCCCN2CCOCC2)c2ccccc12	KCNH2 WT inh -206, GLP1R inv ag inconclusive
COc1cc(OC)nc(Oc2ccccc2C(=O)Oc2ccc(C)cc2)n1	GLP1R inv ag inconclusive
Cc1cccc(-n2ncc3c(Nc4c(C)cc(C)cc4C)ncnc32)c1	GLP1R inv ag 5.62µM (no result: GLP1R ag, KCNH2 WT inh, KCNH2 3.1 inh)
CCOC(=O)c1c(NC(=O)CN2C(=O)C(=O)N(CC(C)C)C2=O)sc(C)c1CC	none
CCOC(=O)c1c(-c2ccc(OC)cc2)csc1NC(=O)CSc1ccccc1	GLP1R inv ag 4.5µM
Clc1ccc(CSC2=NCCCN2)cc1Cl	GLP1R inv ag 8.9µM
CC1=C(C(=O)Nc2ccc(Cl)cc2)C(c2ccccc2C)n2ncc(C(=O)Nc3ccc(C)cc3)c2N1 (centres undefined)	GLP1R inv ag 2.82µM (no result: GLP1R ag, KCNH2 WT inh, KCNH2 3.1 inh)
Cc1cccc2sc(N(CCCN(C)C)C(=O)COc3ccccc3)nc12	GLP1R cytotox inconclusive (no result: GLP1R ag, KCNH2 WT inh, KCNH2 3.1 inh)
Cc1ccc(-n2nc(C)c3nc(CCC(=O)Nc4ccc(F)cc4)c(=O)n(C)c32)cc1	none (no result: GLP1R ag, KCNH2 WT inh, KCNH2 3.1 inh)
O=C(Nc1ccc(CN2CCCCC2)cc1)c1sc2ccccc2c1Cl	GLS inhibitor inconclusive, KCNH2 3.1 inh -100, GLP1R inv ag inconclusive
CC1CCCN(CCCOc2ccc(Cl)cc2Br)C1 (centres undefined)	KCNH2 3.1 inh inconclusive, GLP1R inv ag inconclusive
CCC1=NN(C(=O)c2ccc(Cl)cc2)C(O)(c2ccc(C)cc2)C1 (centres undefined)	GLP1R inv ag 2.82µM, GLP1R cytotox inconclusive
Cc1cccc(C)c1NC(=O)CCCSc1nnc(-c2ccc(F)cc2)n1-c1ccccc1	GLP1R inv ag inconclusive
Cc1ccccc1OCc1nc2c3cnn(-c4cccc(F)c4)c3ncn2n1	none (no result: GLP1R ag, KCNH2 WT inh, KCNH2 3.1 inh)
COc1cccc(/C=C2\SC(=S)N(CCCC(=O)N3CCCCC3CCO)C2=O)c1 (centres undefined)	GLP1R inv ag inconclusive

Compound activity from PubChem BioAssay.
